Screening data as filed in PubChem.
A selection: hits, their analogues and other compounds. The true share with any hit is near 1%.
GRP78 ERSR act: induces the endoplasmic reticulum stress response in human glioma cells | Potency, µM, without a hit: at the highest dose activation, actives largely listed as activators | U87-MG GRP78 promoter luciferase reporter, 16 h | 420,000 tested, 0.02% active; active = well fitted activation curve with a large enough effect; inconclusive = small, poorly fitted or top-dose-only effect; inactive = no such curve, though single readings can be large or run the other way; also: potency is read from the fitted curve at half-maximal effect; series mostly up to about 76 µM; % of control where 0% means no effect; nearly all actives have a fitted effect of over 35% in size
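ERSR induction read as luciferase luminescence (Bright-Glo, 10 min at room temperature) in stably transfected human U87-MG glioma cells exposed to compounds for 16 h, using GRP78 as sensor.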
hERG WT inh: KCNH2 (human, wildtype) channel inhibition; U2OS, BacMam KCNH2, thallium flux FluxOr; active compounds read low; activity change, % at 1.84 µM; 340,000 tested, 0.37% active;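 active = maximum activity change below -70%; inconclusive = maximum activity change between -70% and -50%; inactive = maximum activity change above -50%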; also: % is scaled to controls: 0 for no effect and ±100 for the full control effect
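U2OS cells were transduced with wild-type KCNH2 virus (2.03 x 10^8 / mL) for 4 h at room temperature, then cultured overnight at 37 C. Thallium flux was read with FluxOr dye. Rate constants were normalized to DMSO controls.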
TSG101-PTAP inh: blocks PTAP/TSG101 interaction to inhibit HIV-1 budding; Q99816; Fluorescence polarization, FITC-PTAP peptide / Tsg101 binding; Potency, µM (titrated, usually from 115 µM), inactives show at the highest dose activity change, negative = inhibition, hits mostly inhibitors; 340,000 tested, under 10 active; active = well fitted inhibition curve with a large enough effect in the main read-out, with a control signal flat, not every such curve was filed as active; inconclusive = small, poorly fitted or top-dose-only effect, or effect the other way, or a change in a side signal; inactive = no such curve, though single readings can be large or run the other way; also: potency is read from the fitted curve at half-maximal effect; % of control where 0% means no effect
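FP read-out: FITC-PTAP peptide, 50 nM final, binding Tsg101 binding domain, 10 uM final; 20 min, r.t.; 10 mM HEPES pH 7.5, 0.15 M NaCl, 0.01% Tween 20, 3 mM EDTA, 0.1 mM TCEP.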
TRPML1 blocker: human mucolipin-1 channel inhibition | AID 624415 | TRPML1-inducible cells, Ca2+ dye fluorescence, FDSS; active compounds read low; inhibition of EC80 agonist-evoked calcium signal | Q9GZU1 | activity change, negative = inhibition, % (concentration not given with the values) | 390,000 tested, 0.02% active; in the data active = activity change below about -50%; inconclusive = between about -30% and that limit;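 also: stimulus is agonist 54-4 at its EC80 concentration; % is scaled to controls: 0 for no effect and ±100 for the full control effect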
Target sequence (Q9GZU1 whole entry, looked up): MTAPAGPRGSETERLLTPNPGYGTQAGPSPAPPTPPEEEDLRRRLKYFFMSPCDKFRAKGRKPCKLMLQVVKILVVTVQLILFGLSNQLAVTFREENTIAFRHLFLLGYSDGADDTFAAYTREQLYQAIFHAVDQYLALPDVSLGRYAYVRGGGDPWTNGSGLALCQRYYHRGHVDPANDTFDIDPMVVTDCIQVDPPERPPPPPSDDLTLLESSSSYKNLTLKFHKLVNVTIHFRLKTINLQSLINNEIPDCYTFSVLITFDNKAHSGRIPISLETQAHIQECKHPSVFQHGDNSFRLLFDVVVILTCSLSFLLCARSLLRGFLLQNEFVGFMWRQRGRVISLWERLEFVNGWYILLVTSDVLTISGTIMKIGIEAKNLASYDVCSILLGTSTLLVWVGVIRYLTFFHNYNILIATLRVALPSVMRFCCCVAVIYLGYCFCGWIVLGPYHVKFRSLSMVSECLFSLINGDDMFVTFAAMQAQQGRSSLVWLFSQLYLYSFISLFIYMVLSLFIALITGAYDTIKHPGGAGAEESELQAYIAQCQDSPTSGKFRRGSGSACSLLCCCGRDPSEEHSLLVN
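Tet-induced TRPML1-DL cells loaded with Ca8 no-wash calcium dye were read kinetically on FDSS. Compound addition was followed by EC80 agonist 54-4 (4 uM final); inhibition was read over 110 s.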
TRPML1 agonist: agonists of human TRPML1 channel; Q9GZU1; TRPML1-expressing cells, Ca2+ dye fluorescence, FDSS; activation, % (no concentration beside the values); 410,000 tested, 0.12% active; AID 624414; in the data active = activation above about 50%; inconclusive = mostly about 30% to 49%; also: 0% is about no effect
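Kinetic FDSS Ca2+ read in Tet-induced TRPML1-DL cells (ABD Ca8 dye plus quencher, 45-90 min RT loading): baseline, then compound, then 110 s agonist window; EC80 agonist 54-4 at 4uM final added afterwards for a 110 s antagonist window.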
KCNH2 3.1 inh: blocks the human KCNH2 3.1 channel isoform. AID 720553. 340,000 tested, 0.95% active. activity change, % (tested at about 1.8 µM). U2OS KCNH2 3.1, thallium flux FluxOr; active compounds read low;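 active = maximum activity change below -70%; inconclusive = maximum activity change from -70% to -50%; inactive = maximum activity change above -50%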;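 also: thallium influx rate constant from kinetic fluorescence after stimulation buffer; % is scaled to controls: 0 for no effect and ±100 for the full control effect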
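FluxOr-based Tl+ influx in U2OS cells transduced with KCNH2 3.1 virus; rate constants normalized to DMSO controls.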
Active calls of the source: *; ? = inconclusive; nt = no result given.

SMILES	GRP78 ERSR act	hERG WT inh	TSG101-PTAP inh	TRPML1 blocker	TRPML1 agonist	KCNH2 3.1 inh
COC(=O)C1CCN(Cc2ccc3c(c2)CN(C(=O)c2ccc4nc(C)c(C)nc4c2)CCO3)CC1	4.1%	nt	nt	nt	nt	nt
CCOc1ccccc1NC(=O)CN(c1ccc(OC)c(OC)c1)S(=O)(=O)c1ccc(C)cc1	-2.6%	-10.2	nt	7.8	-1.1	-108.1*
COc1ccc(C(=O)NCCSC2CCCCC2)cc1	4.3%	-18.5	-3.5%	1.2	-0.2	-112.3*
CO[C@H]1[C@H](NC(=O)c2ccsc2)c2ccccc2C12CCN(Cc1cnn(C)c1C)CC2	-2.7%	nt	nt	nt	nt	nt
NC(=O)CC(NC(=O)c1ccccc1)c1ccc(NC2CCN(Cc3ccccc3)CC2)c([N+](=O)[O-])c1 (stereo not drawn)	-4.4%	-6.4	1.2%	-5.6	-0.5	2.2
CCOCCCN(C)C1CCN(C(=O)c2oc3ccccc3c2NC(=O)COc2ccc(F)cc2)CC1	1.5%	-42.3	-6.2%	-2.8	0.3	-100.2*
Cc1ccccc1-c1nc(CN2CCC(C(=O)NCCc3ccccc3)CC2)c(C)o1	0.6%	nt	nt	0.9	-0.4	nt
O=[N+]([O-])c1cc(C(F)(F)F)ccc1NC1CCN(Cc2ccccc2)C1 (stereo not drawn)	-7.5%	-80.3*	-10.8%	-0.6	4.0	-90.8*
CCCNC(=O)c1ccc(N2CCC3(CC2)CC(c2ccccc2)=NO3)c(NC(=O)Cc2ccc(F)cc2)c1	-2.3%	?	-0.3%	17.2	-0.6	-76.7*
CCCN(CCC)Cc1c(C(=O)N/N=C/c2ccco2)nnn1-c1nonc1N	-2.5%	23.3	1.0%	26.2	0.5	10.5
Cc1cccc(C)c1NC(=O)Cn1nnnc1N	-0.1%	-3.9	-2.9%	8.4	-0.8	-90.8*
COc1ccc(O)c(CN2CCC3(CCC(CNC(=O)c4ccco4)O3)CC2)c1 (stereo not drawn)	1.1%	nt	nt	nt	nt	nt
CN(C)c1ccc(/C=C/c2ccc3ccccc3[n+]2[O-])cc1	-10.5%	nt	nt	nt	107.3*	nt
COc1ccccc1NC(=O)Nc1ccc(-n2ccc(C(F)(F)F)n2)cc1	5.6%	-124.5*	3.2%	76.1	0.7	-201.5*
O=C(Nc1ccccc1)c1ccc(S(=O)(=O)N2CCCCC2)cc1	5.1%	-11.2	-0.4%	-3.1	-0.7	2.0
CCN1CCCC1CNC(=O)c1cnn(-c2nccc(-c3ccco3)n2)c1C1CC1 (stereo not drawn)	-6.8%	nt	nt	nt	nt	nt
CC(C)(C)CC(=O)OCC(=O)[C@@]12OC(C)(C)O[C@@H]1C[C@H]1[C@@H]3CCC4=CC(=O)C=C[C@]4(C)[C@@]3(F)[C@@H](O)C[C@]12C	-4.1%	nt	nt	nt	nt	nt
COc1cc(CNc2nc(C)c(-c3ccn(C4Cc5ccccc5C4)n3)s2)cc2c1OCO2	-1.4%	nt	nt	nt	nt	nt
COc1ccccc1Cc1c(-c2ccc(F)cc2)nc2c(C)cc(Br)cn12	35.5µM*	nt	nt	-4.4	0.8	nt
O=C(c1ccccc1-n1cccn1)N1CCOc2ccc(CN3CCOCC3)cc2C1	-3.8%	nt	nt	nt	nt	nt
O=C(NC1CC1)[C@@H]1C[C@@H](Sc2nc3ccccc3[nH]2)CN1CC1CCCCC1	-2.1%	nt	nt	nt	nt	nt
O=C(Nc1ccc(Cl)cc1)c1nc[nH]c1C(=O)Nc1ccccc1F	-2.2%	-3.9	nt	12.0	0.2	-0.2
COc1ccc(F)cc1CN1CCN(CC(=O)Nc2ccccc2C(=O)NC2CC2)CC1	-5.0%	-107.2*	-4.1%	-4.6	1.8	-106.2*
O=C(OCCF)N1CCN(/[N+]([O-])=N/Oc2ccc([N+](=O)[O-])cc2[N+](=O)[O-])CC1	-11.5%	nt	nt	-5.7	1.2	nt
Cc1ccccc1-c1ccc(CN2CCc3nnc(CNC(=O)c4ccccn4)n3CC2)cc1	-3.9%	nt	nt	nt	nt	nt
COc1ncccc1C(=O)N1CCOc2ccc(C(O)C(c3ccccc3)c3ccccc3)cc2C1 (stereo not drawn)	-4.7%	nt	nt	nt	nt	nt
